This is one part of a sample in which hits are shown more often than they occur.
CRE Fsk mod = modulators of forskolin-stimulated CRE signaling in CHO cells; CHO CRE-bla reporter (cAMP response element driving beta-lactamase), forskolin EC10, beta-lactamase ratio; Potency, µM (titrated, usually from 38.2 µM), actives largely listed as activators; 2.5% of 71,000 active; AID 662; active = well fitted activation curve with a large enough effect in the signal ratio, with a control signal flat, not every such curve was filed as active; inconclusive = small, poorly fitted or top-dose-only effect, or effect the other way, or a change in a side signal; the % refers to the signal ratio
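The 460nm/530nm emission ratio after CCF4 loading defined %Activity, from which AC50 values were obtained. CRE-bla CHO cells received compound dilution series together with an EC10 level of NKH 477 for 3 hours at 37 degrees Celsius.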
ERK AVP inh = vasopressin-driven ERK pathway inhibition. Potency, µM (top dose mostly 57.5 µM), most hits filed as inhibitors. HEK293-V1b, vasopressin-stimulated pERK AlphaScreen. 0.99% of 72,000 active. AID 995; note: nearly all actives have a fitted effect of over 55% in size
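HEK293 cells stably expressing V1b receptor, seeded overnight in 1% FBS, were treated with compounds for 30 min at 37C, then stimulated 5 min with 25 nM vasopressin; phospho-ERK read by AlphaScreen SureFire after lysis.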
IkB sig inh = inhibitors of IkB signaling in ABC-DLBCL cells. ABC-DLBCL IkBa-CBG/CBR dual luciferase ratio, 4 h; response scale: scaled: untreated 0%, proteasome inhibitor 100%. Potency, µM (top dose mostly 57.1 µM). 0.04% of 110,000 active; active = well fitted curve in the direction sought with a large enough effect in the signal ratio, not every such curve was filed as active; inconclusive = small, poorly fitted or top-dose-only effect, or a change in a side signal; the % refers to the signal ratio;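 note: the direction sought is a rising ratio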
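In this assay, an IκBα–CBG68 fusion accumulates when IKK-driven degradation is blocked; native CBR normalizes for cell number. OCI-Ly3 cells were treated 4 h with compound and doxycycline, then green and red light read after Chroma-Glo addition.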
Peg3 imprint = induces erasure of genomic imprints in mouse ES cells; mouse ES Peg3-LacZ reporter, beta-gal luminescence, 40 h; Potency, µM (titrated, usually from 60.7 µM), hits mostly activators; 0.02% of 110,000 active
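Each well holds 300 Peg3LacZ-Neo (maternal) female ES cells incubated 40 h at 37C, 5% CO2. LacZ is measured by BetaGlo luminescence, with AC50 and maximum efficacy derived from dose-response curves.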
CHO tox 24h = cytotoxicity in CRE-bla CHO cells at 24 h; shares compounds with CRE Fsk mod; CRE-bla CHO viability, ATP luminescence, 24 h; 120 tested, under 10 active; activity, negative = viability loss, % at 46.1 µM
CHO via 40h = cytotoxicity in CRE-bla CHO cells at 40 h | shares compounds with CRE Fsk mod | CRE-bla CHO viability, ATP luminescence, 40 h | Potency, µM, most hits filed as inhibitors | 120 tested, under 10 active | AID 906
CREB luc CRC = confirmation of CRE signaling potentiators in HEK293 CREB reporter cells | 80% of 120 active | AID 907 | shares compounds with CRE Fsk mod | Potency, µM (top dose mostly 38.3 µM), usual class: activators | HEK293 CRE-luc2P, NKH477 EC10 potentiation, luminescence, 4 h
Numbers stand for hits; n = inactive; u = inconclusive; x = not tested or not shown; [ ] = dose if it differs, or a comment. Unless noted, calls come from the whole dose curve; as a rule, active = well fitted curve in the direction sought with a large enough effect; inconclusive = small, poorly fitted or top-dose-only effect, or another doubt; inactive = no such curve, though single readings can be large; an effect the other way counts as inactive or inconclusive.

SMILES	CRE Fsk mod	ERK AVP inh	IkB sig inh	Peg3 imprint	CHO tox 24h	CHO via 40h	CREB luc CRC
CC(C)(C)C(=O)[C@H](C(c1ccccc1)N1CCOCC1)N1CCOCC1 (stereo partly drawn)	x	x	x	n[10.9 µM]	x	x	x
COc1ccc(Nc2nc(Nc3ccc(OC)cc3)nc(-n3[nH]c(=O)c(C)c3C)n2)cc1	x	x	x	x	u	u	0.5µM
COc1ccccc1CNc1ncnc2ccc(-c3cccc(NS(C)(=O)=O)c3)cc12	u	15.8µM	n[11.4 µM]	n	x	x	x
Cc1nc(SCc2nc3ccccc3[nH]2)c2oc3ccccc3c2n1	0.0158µM	n	u	n	n	n	1µM
CCCOc1ccc(C2c3c(oc4ccccc4c3=O)C(=O)N2c2ccc(C)cn2)cc1OCC (stereo not drawn)	x	x	n	n[10.9 µM]	x	x	x
CSc1nnc2c3ccccc3n(CCc3ccccc3)c2n1	0.0158µM	n	n	n	u	u	3.16µM
CC(=O)N1CCN(c2ccc(Nc3nc(C)nc4c3oc3ccccc34)cc2)CC1	1µM	10µM	u	n	n	u	u
COc1ccc(C2=Nn3c(nnc3-c3ccccc3OC)SC2)cc1OC	1.3µM	5µM	n	n	u	n	0.04µM
CCOC(=O)c1cnc2c(cnn2CC)c1NN=C(C)C	1µM	u	n	n	n	u	3.16µM
COC(=O)c1ccc(CSc2nc3c(cnn3-c3ccc(F)cc3)c(=O)[nH]2)o1	12.6µM	n	n	n	n	n	5.01µM
CCC1(O)CC2CN(CCc3c([nH]c4ccccc34)[C@@](C(=O)OC)(c3cc4c(cc3OC)N(C)C3[C@]45CCN4CC=C[C@@](CC)([C@@H](OC(C)=O)[C@]3(O)C(=O)OC)[C@H]45)C2)C1 (stereo partly drawn)	x	x	x	n	x	x	x
O=c1c(-c2ccc(F)cc2)nc2cncnc2n1Cc1ccccc1	u	n	n[11.4 µM]	u	x	x	x
CCC/C=C/C1C(=O)C2OC2C2(OCC(CC)(CC)CO2)C1CO (stereo not drawn)	x	n[11.5 µM]	x	x	x	x	x
COc1cc(-c2nnc3sc(C4CCCCC4)nn23)cc(OC)c1OC	1µM	n	n	n	u	u	0.13µM
CCOc1cccc(C(=O)Nc2cccc(-c3nnc(-c4ccc(C)cc4)o3)c2)c1	n	n	n	n	x	x	x
CCNc1nc(NC(C)(C)C)nc(N(C#N)CC)n1	u	n	n	n	n	n	1.3µM
CCCN(CCC)C(=O)SCC	n	n	n	n	x	x	x
CCOC(=O)c1cnc(-n2nc(C)cc2C)nc1NC	n	n	n	n	x	x	x
O=c1cc(-c2ccc(O)c(O)c2)oc2cc(O[C@@H]3O[C@@H](CO)[C@@H](O)[C@@H](O)[C@H]3O)cc(O)c12	n	x	n[11.4 µM]	x	x	x	x
O=[N+]([O-])c1ccc(S(=O)(=O)Cc2ccccc2)c2nonc12	n[7.6 µM]	n[11.5 µM]	n[11.4 µM]	u	x	x	x
